Assay outcomes deposited in PubChem BioAssay by several laboratories.
D1 mod = D1 CRE-luciferase signal change, two-sided – cell-based, HEK293 D1, dopamine EC30, D1 allosteric modulator project, primary screen; D(1A) dopamine receptor (Homo sapiens), P21728; 58,000 tested, 5.9% active; B-score at 10 µM; dopamine EC30 potentiation; actives deviate in either direction;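 active means luminescence count or its row- and column-corrected plate score outside the 99.7% band of the plate's sample wells, on either side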
CYP2C19 inh = blockers of cytochrome P450 2C19 activity – biochemical, luminescence, ADME assay, primary screen | CYP2C19 Supersomes, luciferin-H EGE luminescence, 30 min | 96,000 tested, 21% active | P33261 | inhibition, % at 5 µM;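 active means CYP2C19 inhibition above a set limit at 5 µM in the primary screen, cut at about 50% in these data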;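 further: plate controls were negative control wells for no effect and 2.5 mM tranylcypromine positive control for full effect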
CYP2C9 inhib = blockers of cytochrome P450 2C9 activity – biochemical, luminescence, ADME assay, primary screen; 96,000 tested, 20% active; P11712; inhibition, % at 5 µM; CYP2C9 Supersomes, luciferin-H conversion;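 active means blocking of liver enzyme CYP2C9 beyond about 50% at 5 µM, limit read from the data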
Target sequence (P11712 whole entry, looked up): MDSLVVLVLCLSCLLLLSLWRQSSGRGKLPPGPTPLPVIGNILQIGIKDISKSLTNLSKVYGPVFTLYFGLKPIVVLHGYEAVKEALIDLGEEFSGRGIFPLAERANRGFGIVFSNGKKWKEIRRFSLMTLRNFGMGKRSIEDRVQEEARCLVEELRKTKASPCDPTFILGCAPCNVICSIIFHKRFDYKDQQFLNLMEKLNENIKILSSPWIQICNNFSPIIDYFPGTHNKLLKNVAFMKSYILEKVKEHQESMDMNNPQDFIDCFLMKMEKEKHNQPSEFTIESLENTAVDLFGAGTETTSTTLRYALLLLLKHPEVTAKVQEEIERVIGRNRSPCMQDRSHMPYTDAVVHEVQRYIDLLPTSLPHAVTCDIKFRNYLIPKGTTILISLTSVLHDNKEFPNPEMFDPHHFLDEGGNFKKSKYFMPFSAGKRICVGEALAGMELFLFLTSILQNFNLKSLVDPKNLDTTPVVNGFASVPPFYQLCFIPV
CYP2C19 activ = human CYP2C19 activators, primary screen, biochemical, luminescence. recombinant CYP2C19, luciferin-H EGE luminescence; stronger effect = higher value; 0 = fully inhibited enzyme, 1 = untreated enzyme. activation factor at 5 µM. 96,000 tested, under 10 active. AID 1025, 2008;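 active means activation factor of at least 2 at 5 µM in the primary screen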;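 further: 0 = wells with 2.5 mM tranylcypromine and 1 = vehicle-only wells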
CYP2C9 act = human CYP2C9 activators, primary screen, biochemical, luminescence; recombinant CYP2C9, luciferin-H conversion; stronger effect = higher value; factor 1 = untreated enzyme, 0 = blocked; activation factor at 5 µM; 96,000 tested, 1.4% active; AID 1024, 2008;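 active means activation factor of 2 or more for CYP2C9 at a 5 µM dose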;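 further: 0 = sulfaphenazole-blocked wells and 1 = vehicle-only wells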
DAT uptake mod = changed hDAT dopamine uptake under cocaine IC80, either direction, primary screen, cocaine antagonist project, cell-based, LLC-PK1 hDAT, [14C]-dopamine uptake, MLSMR | Sodium-dependent dopamine transporter (Homo sapiens), Q01959 | LLC-PK1 hDAT cells, [14C]-dopamine uptake with cocaine IC80; actives deviate in either direction | B-score at 10 µM | 110,000 tested, 1.3% active;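 active means Z score or B-score, a plate-position-corrected score, falls beyond the plate's 99.7% confidence bounds, in either direction; inactive means both scores lie inside the 99.7% bounds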;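 further: scored against the spread of the other compound wells on the same plate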
The depositor's hits bear a star; · = no result shown. An excerpt weighted towards active compounds, which were near 28% of everything screened.

SMILES | D1 mod | CYP2C19 inh | CYP2C9 inhib | CYP2C19 activ | CYP2C9 act | DAT uptake mod
COc1cccc(-n2nnnc2SCC(=O)Nc2nc3c(s2)CCCC3)c1 | · | · | · | · | · | 0.52
COc1cc(-c2nc(-c3ccc(NC(=O)c4ccc5c(c4)OCO5)cc3)no2)cc(OC)c1OC | -1.28 | 30.4 | 27.2 | 0.7 | 0.7 | 0.455
O=C(CSc1nnc(-c2ccco2)n1Cc1ccccc1)c1ccccc1 | 0.757 | 93.2* | 86.9* | 0.1 | 0.1 | 3.44*
COc1ccc(-c2nc3cc(NC(=O)c4ccc5c(c4)OCO5)ccc3o2)cc1 | 0.389 | 10.5 | 5.3 | 0.9 | 0.9 | -9.04*
C(=N\N1CCN(C2c3ccccc3-c3ccccc32)CC1)/c1cccs1 | · | 24.4 | 81.9* | 0.8 | 0.2 | -0.00378
COc1ccccc1OCCSc1nc2ccccc2c(=O)[nH]1 | 0.216 | 59.3* | 42.7 | 0.4 | 0.6 | 0.00349
CCCNC(=O)NC1C(NC(=O)NCCC)N(C)C(=O)N1C (configuration not stated) | 0.224 | 9.2 | 0.9 | 0.9 | 1 | -0.0215
CCCCn1nnnc1SCC(=O)NCc1ccccc1 | · | 42.5 | 13.0 | 0.6 | 0.9 | 1.03
O=C(Nc1cccnc1)C1(c2ccccc2)CCCC1 | -0.509 | 52.1* | 45.2 | 0.5 | 0.5 | -0.697
CCCCc1ccc(/C=C2\C(=O)c3ccccc3C(O)=C2C(=O)OCC)cc1 | · | 67.0* | 90.2* | 0.3 | 0.1 | -0.193
Cn1nnnc1SCc1ccccc1F | 1.47 | 27.4 | -11.7 | 0.7 | 1.1 | -0.645
O=C(O)c1cnn2c(C(F)F)cc(C(F)F)nc12 | · | · | · | · | · | 0.438
CN1CCn2c1nc(N1CCCCC1)nc2=O | · | -14.9 | 9.3 | 1.1 | 0.9 | -1.36
CCNS(=O)(=O)c1ccc(OC)c(C)c1 | 0.559 | 24.1 | -174.5 | 0.8 | 2.7* | 0.444
CCCC1(C(=O)OCC)NC(c2cc(OC)c(OC)c(OC)c2)C2C(=O)N(CC)C(=O)C21 (configuration not stated) | · | 4.1 | 13.1 | 1 | 0.9 | ·
COc1cc(NC(=O)COc2ccc(-n3cnnn3)cc2)c(OC)cc1Cl | 0.021 | 14.0 | -19.5 | 0.9 | 1.2 | -0.0366
CCCOc1ccc(N2C(=O)CC(S/C(N)=N/N=C(\C)c3cccs3)C2=O)cc1 (configuration not stated) | · | 5.6 | 27.0 | 0.9 | 0.7 | -1.43
O=C(Nc1ccccc1Cl)NC1(C(=O)N2CCCCC2)CCCCC1 | · | · | · | · | · | -1.09
OC1CCN(c2c3c(nc4cc(-c5ccc(F)cc5)nn24)CCC3)CC1 | · | 6.8 | 49.2 | 0.9 | 0.5 | 1.46
NC(=O)c1ccccc1N/C=C/C(=O)c1ccco1 | -0.331 | 59.6* | 29.0 | 0.4 | 0.7 | 0.0688
COc1cccc(N2CCN(Cc3nc4ccccc4c(=O)[nH]3)CC2)c1 | -0.016 | 20.9 | 33.8 | 0.8 | 0.7 | 2.22*
Cc1ccc(CN2C(=O)C(C)(C)Oc3ccc(C(=O)N4CCCCC4)cc32)cc1 | 0.0197 | 29.6 | 57.0* | 0.7 | 0.4 | 1.58
CCOc1ccc(-n2c(SCc3ccc(C#N)cc3)nnc2-c2cccnc2)cc1 | · | 29.9 | 23.0 | 0.7 | 0.8 | 2.08
COc1ccc(NC(=O)c2cc(S(=O)(=O)N3CCS(=O)(=O)CC3)ccc2Cl)cc1 | · | 2.2 | 20.7 | 1 | 0.8 | 1.25
CCc1ccc(-n2c(SCc3c(C)noc3C)nnc2-c2ccncc2)cc1 | · | 73.0* | 57.6* | 0.3 | 0.4 | -0.0666
SMILES | D1 mod | CYP2C19 inh | CYP2C9 inhib | CYP2C19 activ | CYP2C9 act | DAT uptake mod
CN(CC(=O)O)S(=O)(=O)c1cccs1 | 0.923 | -9.6 | -9.4 | 1.1 | 1.1 | -0.873
CCCc1cc(C(=O)Nc2cc(Br)ccc2O)no1 | -0.24 | -19.7 | 31.0 | 1.2 | 0.7 | 0.604
COc1ccc(C2(O)CCN(Cc3nnnn3Cc3ccc(C)cc3)CC2)cc1 | 0.501 | 51.0* | 62.6* | 0.5 | 0.4 | 1.35
Cc1ccc(C(=O)Nc2sc3c(c2C(=O)NCc2ccco2)CCCC3)cc1 | · | 8.5 | 65.1* | 0.9 | 0.3 | -1.53
CC1(C)N=C(c2ccc(Cl)cc2Cl)C(=O)N1 | -1.08 | 80.1* | 45.9 | 0.2 | 0.5 | -0.368
Cc1ccc(-c2csc(N3CCC(NS(=O)(=O)c4ccc5c(c4)OCCO5)CC3)n2)cc1 | 0.0522 | 46.8 | 62.6* | 0.5 | 0.4 | -0.598
S=P(c1ccc(N2CCOCC2)cc1N1CCOCC1)(N1CCOCC1)N1CCOCC1 | · | 25.4 | 17.7 | 0.7 | 0.8 | ·
CCN(CC(O)Cn1c2ccccc2c2ccccc21)S(=O)(=O)c1ccc(C)cc1 (configuration not stated) | · | 98.9* | 89.7* | 0 | 0.1 | 0.458
CC(C(=O)NC1CCCCCC1)N(c1ccccc1)S(C)(=O)=O (configuration not stated) | 0.0424 | 5.4 | -4.7 | 0.9 | 1 | -0.00145
O=C(C1CC1)N1CCc2cc(Br)cc(S(=O)(=O)N3CCOCC3)c21 | 0.565 | 35.1 | 71.9* | 0.6 | 0.3 | -0.239
N#CC1=C(N)Oc2n[nH]c(-c3cccs3)c2C1c1ccco1 (configuration not stated) | 1.51 | 5.4 | 19.5 | 0.9 | 0.8 | -0.835
COc1ccc(OC)c(C2NC(=O)c3sc(=S)n(-c4ccccc4)c3N2)c1 (configuration not stated) | · | 56.6* | 61.6* | 0.4 | 0.4 | 0.326
O=C(c1ccco1)N1C(=O)c2cccc3cccc1c23 | 0.116 | 14.4 | -276.0 | 0.9 | 3.8* | 0.209
CC1(C)Oc2ccc(C(=O)N3CCOCC3)cc2N(CC(=O)N2CCOCC2)C1=O | -0.423 | -10.9 | -3.1 | 1.1 | 1 | -1.6
Cc1cc(C)cc(NC(=O)Cn2c(=O)oc3cc(S(=O)(=O)N4CC(C)CC(C)C4)ccc32)c1 (configuration not stated) | · | 31.3 | 56.1* | 0.7 | 0.4 | 0.939
Cc1cc(N(C)Cc2ccccc2)nc(-c2ccccc2)n1 | 0.647 | 96.5* | 79.9* | 0 | 0.2 | -0.165
C#CC(CO)N(CCN(Cc1ccccc1)C(C#C)CO)Cc1ccccc1 (configuration not stated) | 0.0751 | 100.0* | 94.6* | 0 | 0.1 | 0.155
Cc1cc(NCC(C)C)n2ncnc2n1 | · | -13.5 | -18.3 | 1.1 | 1.2 | ·
COCCCn1c(SCC(=O)NC(C)C)nnc1-c1ccccc1 | 1.28 | 4.6 | -6.5 | 1 | 1.1 | -0.326
COc1cccc(-c2nnn(CC(=O)Nc3ccc(C)cc3C)n2)c1OC | 3.21 | 11.2 | 18.7 | 0.9 | 0.8 | -0.241
COc1ccc(C)cc1S(=O)(=O)Nc1ccc(F)c(Cl)c1 | · | · | · | · | · | 0.881
O=C(c1ccccc1)c1ccc(C(=O)N2CCN(c3ccc(F)cc3)CC2)o1 | -0.9 | 89.1* | 80.7* | 0.1 | 0.2 | 2.33
